Screens from PubChem.
Mtb FBA inh – Mtb FBA enzyme inhibitors, primary screen, biochemical, fluorescence, strain H37Rv; 2.3% of 360,000 active; purified M. tuberculosis FBA, fluorescence read-out; inhibition, % at 1 µM; Fructose-bisphosphate aldolase (Mycobacterium tuberculosis (strain ATCC 25618 / H37Rv)), …
Target sequence (P9WQA3 whole entry, looked up): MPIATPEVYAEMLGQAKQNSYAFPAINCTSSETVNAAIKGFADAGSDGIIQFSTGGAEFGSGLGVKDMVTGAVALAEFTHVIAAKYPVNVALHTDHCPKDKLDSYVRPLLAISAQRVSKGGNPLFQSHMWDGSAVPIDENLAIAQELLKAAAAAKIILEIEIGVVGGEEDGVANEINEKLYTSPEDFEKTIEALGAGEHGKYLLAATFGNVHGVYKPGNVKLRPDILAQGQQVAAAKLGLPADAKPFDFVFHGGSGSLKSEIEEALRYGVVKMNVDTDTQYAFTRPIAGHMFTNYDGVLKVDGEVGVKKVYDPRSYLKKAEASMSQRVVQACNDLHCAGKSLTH
GDH-TPI counter-1 – GDH-TPI coupling enzyme inhibitors, primary screen, artefact control for M. tuberculosis FBA inhibitor project, biochemical, absorbance, full deck | GDH-TPI coupled enzyme counterscreen, NADH absorbance | inhibition, % at 4.8 µM | 1.2% of 360,000 active | AID 588335, 2011; in the data active = inhibition above about 30%
RecA intein inh – Mtb RecA intein splicing inhibitors, primary screen, biochemical, fluorescence, HTS; Protein RecA (Mycobacterium tuberculosis (strain ATCC 25618 / H37Rv)), P9WHJ3; cell-free RecA intein splicing; inhibition, % (concentration not given with the values); 0.75% of 290,000 active; in the data active = inhibition above about 30%
CCHF vOTU inh – CCHFV vOTU protease inhibitors, primary screen, biochemical, Pep-AMC substrate, fluorescence; inhibition, % at 11.5 µM; 0.55% of 370,000 active; AID 651958, 2012; in the data active = inhibition above about 30%
Mtb FBA inh conf – M. tuberculosis aldolase blockers, biochemical, fluorescence, strain H37Rv, confirmation. shares compounds with Mtb FBA inh. purified M. tuberculosis FBA, fluorescence read-out. inhibition, % at 1 µM. 78% of 5,600 active. AID 651616, 2012
GDH-TPI counter-2 – GDH-TPI coupling enzyme inhibitors, artefact control for M. tuberculosis FBA inhibitor project, biochemical, fluorescence, high throughput; inhibition, % at 1 µM; shares compounds with Mtb FBA inh; 81% of 5,600 active; GDH-TPI coupled enzyme counterscreen; in the data active = inhibition above about 10%
GDH-TPI DR – GDH-TPI coupling enzyme inhibitors, dose response, artefact control for M. tuberculosis FBA inhibitor project, biochemical, fluorescence, IC50 | AID 652145, 2013 | GDH-TPI coupled enzyme assay, artifact counterscreen | shares compounds with Mtb FBA inh | IC50, µM | 79% of 170 active; call rule not given here
Each line names hits and unclear results; the compound was inactive in the other large screens (follow-up assays come after a bar, where shown). In the library only some 4.2% were active in any assay of this set; here they are far more common. Cut-off read from the data, not from the text of the source, unless noted: active = inhibition above about 27%; inactive = the rest.

Cc1cc(=O)oc2cc(OCC(O)Cn3ccnc3)ccc12 (stereo not given)	Mtb FBA inh 43 | Mtb FBA inh conf inactive | GDH-TPI counter-2 inactive
O=c1[nH]c(C(Cl)(Cl)Cl)nc2ccc3ccccc3c12	none
O=C(O)c1ccc(-n2cccc2/C=C2/NC(=O)N(c3cccc(Cl)c3)C2=O)cc1	none (no result: RecA intein inh)
COC(=O)[C@@]12CCCN1[C@H](c1ccc(-c3ccc(OC)cc3)c(OC)c1)[C@@H]1C(=O)N(C)C(=O)[C@@H]12	Mtb FBA inh 29 (no result: RecA intein inh) | Mtb FBA inh conf active | GDH-TPI counter-2 active
O=C(NC1CCCCC1)c1ccc2[nH]c(=O)c(=O)[nH]c2c1	Mtb FBA inh 41 | Mtb FBA inh conf inactive | GDH-TPI counter-2 inactive | GDH-TPI DR 4.3
O=C(CCCCCN1C(=O)c2cccc3cccc(c23)C1=O)NC1CCS(=O)(=O)C1 (stereo not given)	Mtb FBA inh 39 | Mtb FBA inh conf 134 | GDH-TPI counter-2 117
CCCCn1nc2cc(C(=O)NCc3cc(C(F)(F)F)cc(C(F)(F)F)c3)ccc2c1OC	none
CCOC(=O)Cn1c(COc2ccccc2OC)[n+](C)c2ccccc21	none
Cc1ccc2nc(-c3ccc(-c4cccc(Cl)c4)cc3)c(NCc3ccccc3)n2c1	Mtb FBA inh 29, GDH-TPI counter-1 36 | Mtb FBA inh conf inactive | GDH-TPI counter-2 inactive | GDH-TPI DR 1.5
CN(C)CCNC(=O)C(=O)c1c(-c2ccccc2)cc2ccccn12	none
CCN(CC)c1ccc2c(C)c(Cl)c(=O)oc2c1	Mtb FBA inh 67 | Mtb FBA inh conf 65 | GDH-TPI counter-2 54
CCOc1ccccc1N1CCN(CC(=O)Nc2ccnn2C2CCCC2)CC1	none (no result: RecA intein inh)
O=C1Nc2ccc(S(=O)(=O)NCc3ccccn3)c3cccc1c23	Mtb FBA inh 76 | Mtb FBA inh conf 67 | GDH-TPI counter-2 52
CC(C)(C)C(=O)NC(=S)Nc1ccc(F)cc1	none
CNc1ccc(Br)cc(C(=O)/C=C/c2cc(OC)ccc2OC)c1=O	none
CC1Cc2cc(S(=O)(=O)CCC(=O)NCc3ccco3)ccc2N1C(=O)C1CC1 (stereo not given)	none
COc1cc(-c2c(NC(=O)c3ccco3)oc3c(C)cccc3c2=O)cc(OC)c1OC	none
COc1cc(COc2ccc3c(C)c(CCC(=O)O)c(=O)oc3c2)cc(OC)c1OC	none
Cc1cc(C)c(NC(=O)CN(C)C(=O)CNC(=O)c2cccs2)c(C)c1	none (no result: RecA intein inh)
CCN1C(=O)[C@H]2[C@@H](c3ccc(-c4ccc(F)cc4)c(OC)c3)N[C@@](C)(C(=O)OC)[C@H]2C1=O	none
CCn1cc(C(=O)NCc2ccncc2)c(=O)c2cc(F)c(N3CCN(C(=O)c4ccco4)CC3)cc21	Mtb FBA inh 41.8 | Mtb FBA inh conf 35.2 | GDH-TPI counter-2 22.1
O=c1[nH]c(-c2ccc(O)cc2)nc2scc(-c3cccs3)c12	Mtb FBA inh 35 | GDH-TPI counter-2 active
COc1ccc2cc(C(=O)C3CCCN(C(=O)c4cnn(C(C)C)c4)C3)ccc2c1 (stereo not given)	Mtb FBA inh 105 | Mtb FBA inh conf 50 | GDH-TPI counter-2 39
O=C1c2ccccc2NC(c2ccccc2)N1Cc1ccccc1 (stereo not given)	Mtb FBA inh 63 | Mtb FBA inh conf 39 | GDH-TPI counter-2 15
CCOc1cc(S(=O)(=O)NCc2ccco2)c(OCC)cc1-n1cnnn1	Mtb FBA inh 30 | Mtb FBA inh conf 63 | GDH-TPI counter-2 45
CCOc1cc(N2CCOCC2)c(OCC)cc1NC(=O)C(C)C	none
CCN(Cc1ccccc1)C(=O)Cn1cc(S(=O)(=O)NC)c(S(=O)(=O)NC)c1	none
O=C(OCC#CCSc1nnc(-c2cccc3ccccc23)o1)c1cccc2[nH]ccc12	Mtb FBA inh 36 (no result: RecA intein inh) | Mtb FBA inh conf 64 | GDH-TPI counter-2 51
